Experiment [1] in a line: qHTS to identify inhibitors of the type 1 interferon - major histocompatibility complex class I in skeletal muscle: primary screen against the NCATS Pharmaceutical Collection (AID 1347407).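 Further: luminescence of HiBiT knocked into endogenous HLA-B as interferon-induced MHC class I level.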 The gist of the method: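 A qHTS format is used: 8-point, 1:5 compound series with 46 uM top final concentration, applied alongside 4 ng/ml IFN-beta to HLA-B*08:01-HiBiT knock-in myoblasts. Luminescence is measured after 24 h treatment.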
For orientation: In qHTS, concentration-response curves come from the screen itself.

Experiment [2] addresses Protein phosphatase 1D (Homo sapiens) (UniProt O15297). Nature of the experiment: RapidFire Mass Spectrometry qHTS Assay for Modulators of WT P53-Induced Phosphatase 1 (WIP1) (AID 1347424).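 Further: amount of dephosphorylated VEPPL-S-QETFS peptide product formed by WIP1; series mostly up to about 63 µM.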 The gist of the method:
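Mass-spectrometric measurement of dephosphorylated peptide after a 5 min room-temperature reaction of 10 nM WIP1 with 2 uM phosphopeptide, following 1 h compound preincubation in 30 mM MgCl2 buffer.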

For experiment [3] the target is unchanged. In words: Rhodamine-PBP qHTS Assay for Modulators of WT P53-Induced Phosphatase 1 (WIP1) (AID 1347425). The gist of the method:
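5 nM WIP1 + 10 uM Rh-PBP, 50 mM Tris pH 7.5, 30 mM MgCl2, 1 mM TCEP, 0.1 mM EGTA, BSA; cpds pinned, 1 hr RT; + 10 uM phosphopeptide; fluorescence 1-min reads x 11 min; delta = f1 - f0.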

The target of experiment [4] is Calcium and integrin-binding protein 1 (Homo sapiens) (UniProt Q99828). In words: Primary qHTS for Identification of Calcium Integrin Binding Protein 1 (CIB1) Competitor (AID 1508620).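 Further: GST tagged CIB1 binding a fluorescein labelled alphaIIb integrin peptide tracer; top concentration of the series differs between compounds.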 In short, it runs like this: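 Fluorescence polarization competition: CIB1-GST (1 uM final) preincubated with compound 15 min at room temperature, then FITC-labeled alphaIIb peptide (100 nM final) added for another 15 min. Polarization read at Ex 480/Em 540.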

A short description of experiment [5]: Primary qHTS for inhibitors of La Crosse Virus (LACV) - induced cell death in SH-SY5Y cells (AID 1508616).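 Further: top concentration of the series differs between compounds; higher means more rescue of cells from virus-induced death.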 In short, it runs like this:
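Rescue of virus-induced death was read as ATPLite luminescence after 6 days at 37C, scaled between DMSO wells with LACV and without virus. Cells were SH-SY5Y, 6000/well, infected at 0.01 MOI after compound addition.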

The nature of experiment [6]: Counterscreen qHTS for small molecule stabilizers of the endoplasmic reticulum resident proteome: GLuc-NoTag assay (AID 1508627). Further: series mostly up to about 76 µM. The gist of the method:
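Secreted GLuc lacking the SERCaMP modification is measured in SH-SY5Y cells exposed to compound for 19 h and then to thapsigargin (100 nM, 4 h) to deplete ER calcium; hits retested at 11 concentrations, up to 76.6 uM.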
For orientation: The purpose of a counterscreen is to sort out artefacts and off-target activity.

The nature of experiment [7]: Confirmatory qHTS for small molecule stabilizers of the endoplasmic reticulum resident proteome: Secreted ER Calcium Modulated Protein (SERCaMP) assay (AID 1508628). Further: potency means the concentration at half of the fitted maximal effect; nearly all actives have a fitted effect of over 40% in size. The gist of the method:
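Reporter secretion upon ER calcium depletion (100 nM thapsigargin, 4 h, 37C) is measured as medium luminescence with coelenterazine, after 16 h compound pretreatment of SH-SY5Y-GLuc-SERCaMP cells; primary at three concentrations up to 38.3 uM, follow-up at 11 (up to 76.6 uM).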

Each structure is given as a SMILES string. Results filed as inconclusive are left out. Active and inactive are the calls of the source. The call rests on the fitted dose curve; in most records, active means well fitted curve in the direction sought with a large enough effect; inconclusive means small, poorly fitted or top-dose-only effect, or another doubt; inactive means no such curve, though single readings can be large; an effect the other way counts as inactive or inconclusive.

Sequence of Protein phosphatase 1D (Homo sapiens) (O15297 whole entry, looked up): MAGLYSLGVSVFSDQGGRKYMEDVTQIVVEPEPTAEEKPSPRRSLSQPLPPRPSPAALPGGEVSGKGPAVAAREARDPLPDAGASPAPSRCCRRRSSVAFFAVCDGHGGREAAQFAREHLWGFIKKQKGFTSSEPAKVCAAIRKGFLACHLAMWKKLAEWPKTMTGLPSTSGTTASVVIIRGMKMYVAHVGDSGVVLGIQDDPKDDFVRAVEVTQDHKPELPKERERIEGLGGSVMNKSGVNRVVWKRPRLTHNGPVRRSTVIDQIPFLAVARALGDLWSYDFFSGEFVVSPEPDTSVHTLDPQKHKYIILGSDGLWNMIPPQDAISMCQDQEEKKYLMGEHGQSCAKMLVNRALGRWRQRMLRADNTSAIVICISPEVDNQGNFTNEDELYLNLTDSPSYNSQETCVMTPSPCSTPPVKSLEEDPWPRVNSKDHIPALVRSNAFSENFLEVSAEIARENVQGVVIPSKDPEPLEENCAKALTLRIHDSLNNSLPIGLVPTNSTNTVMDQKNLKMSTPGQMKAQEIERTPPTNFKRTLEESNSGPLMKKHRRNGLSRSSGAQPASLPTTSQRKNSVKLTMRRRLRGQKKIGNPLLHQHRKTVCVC
Sequence of Calcium and integrin-binding protein 1 (Homo sapiens) (Q99828 whole entry, looked up): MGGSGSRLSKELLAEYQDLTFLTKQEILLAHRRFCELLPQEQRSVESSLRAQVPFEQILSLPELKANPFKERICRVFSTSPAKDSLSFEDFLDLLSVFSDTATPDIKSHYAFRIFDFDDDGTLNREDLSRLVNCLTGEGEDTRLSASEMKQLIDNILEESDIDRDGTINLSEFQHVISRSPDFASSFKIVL

As for `C[N+](C)(C)CCOC(=O)C(O)(c1ccccc1)c1ccccc1`, the Potency result in experiment [1], in experiment [2] and in experiment [4] was “inactive” each time. The compound was classed as inactive in experiment [3].
As for `CC(C)=CCN1CC[C@@]2(C)c3cc(O)ccc3C[C@@H]1[C@@H]2C`, the Potency entry in experiment [1], in experiment [2], in experiment [4] and in experiment [6] was “inactive” throughout. Further, the outcome in experiment [3] and in experiment [5] was inactive. In experiment [7], the Potency is 28.2 µM (active).
In the case of `CCCOC(=O)Cc1ccc(OCC(=O)N(CC)CC)c(OC)c1`, the Potency entry in experiment [1], in experiment [2] and in experiment [4] was “inactive” throughout. Also, the compound was called inactive in experiment [3] and in experiment [5].
For `O=C(CCl)c1ccc(Cl)cc1Cl`, the Potency entry in experiment [1], in experiment [2] and in experiment [4] was “inactive” throughout. In addition, the call in experiment [3] and in experiment [5] was inactive.
Turning to `C[C@]12CC[C@H]3[C@@H](CC=C4C[C@@H](O)CC[C@@]43C)[C@@H]1CC[C@@H]2O`, the Potency entry in experiment [1], in experiment [2] and in experiment [4] was “inactive” in each case. The compound was classed as inactive in experiment [3] and in experiment [5].
As to `OC(c1ccccc1)(c1ccccc1)C1CCNCC1`, the Potency result in experiment [1], in experiment [2], in experiment [4] and in experiment [6] was “inactive” throughout. The compound was classed as inactive in experiment [3] and in experiment [5]. For the same compound, the Potency in experiment [7] is 15.8 µM (active).
For `COc1cc(CC(C)N)c(OC)cc1Br` (centres undefined), the Potency result in experiment [1], in experiment [2] and in experiment [4] was “inactive” throughout. Besides, the outcome in experiment [3] and in experiment [5] was inactive.
In the case of `ClCc1cccc(Cl)c1`, the Potency result in experiment [1], in experiment [2] and in experiment [4] was “inactive” in each case. In addition, the result in experiment [3] and in experiment [5] was inactive.
Take `CCOC(C(=O)OCCN(C)C)(c1ccccc1)c1ccccc1`: the Potency result in experiment [1], in experiment [2] and in experiment [4] was “inactive” each time. Besides, the call in experiment [3] and in experiment [5] was inactive.
As for `CCC(=O)OC1(c2ccccc2)CCN(C)CC1`, the Potency result in experiment [1], in experiment [2], in experiment [4] and in experiment [6] was “inactive” in each case. Also, the call in experiment [3] and in experiment [5] was inactive.
Regarding `COc1cc(C[C@@H](C)N)c(OC)cc1C`, the Potency result in experiment [1], in experiment [2] and in experiment [4] was “inactive” each time. Further, the result in experiment [3] and in experiment [5] was inactive.
As for `CCOC(=O)C(c1c(O)c2ccccc2oc1=O)c1c(O)c2ccccc2oc1=O`, the Potency entry in experiment [1], in experiment [2] and in experiment [4] was “inactive” in each case. Moreover, the result in experiment [3] and in experiment [5] was inactive.
